Active and inactive are the calls of the source.
Experiments:
[1] = test system: Plasmodium falciparum Sir2 (PF13_0152, Sir2A); assay: Plasmodium falciparum Sir2A binding compounds – biochemical, small-molecule microarray, 635 nm fluorescence, primary screen (AID 1098); settings: fluorescence 635 nm, higher = more signal;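 further: score merges spot fluorescence intensity with its signal-to-noise ratio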
[2] = probe aDKK1 binding to arrayed compounds – biochemical, biotinylated probe, 635/667 nm fluorescence, primary screen (AID 1099); settings: small-molecule microarray, higher = more signal;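 further: score merges 667nm spot fluorescence with signal to noise across triplicate slides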
[3] = probe aCHRDL2 binding to arrayed compounds – biochemical, biotinylated probe, 635/667 nm fluorescence, primary screen (AID 1100); settings: small-molecule microarray, higher = more signal
[4] = change in splice reporter luminescence, either direction, cell-based, HEK293, spliceosome inhibition project, primary screen (AID 1101); settings: HEK293 splicing luciferase reporter, 24 h, higher = more signal, called active from +8 up or from −8 down;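 further: HEK293 cells carrying a splicing-competent luciferase reporter gene; test concentration not given here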
[5] = molecular target: Fibroblast growth factor 10 (Homo sapiens) (UniProt O15520); assay: compounds binding fibroblast growth factor 10 – biochemical, small-molecule microarray, 635 nm fluorescence, primary screen (AID 1102); settings: FGF10 binding, fluorescence 635 nm, higher = more signal
Fibroblast growth factor 10 (Homo sapiens), sequence (O15520 whole entry, looked up): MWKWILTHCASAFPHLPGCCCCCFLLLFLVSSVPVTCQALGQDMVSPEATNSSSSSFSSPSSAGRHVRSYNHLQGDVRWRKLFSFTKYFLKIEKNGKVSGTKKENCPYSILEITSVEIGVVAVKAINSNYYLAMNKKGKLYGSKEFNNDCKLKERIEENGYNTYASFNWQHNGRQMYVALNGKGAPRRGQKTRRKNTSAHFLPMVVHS

[6] = test system: glycogen synthase kinase-3 (GSK3A per assay name; protocol says GSK3B); assay: compounds binding glycogen synthase kinase-3 – biochemical, small-molecule microarray, 635 nm fluorescence, GSK3A, primary screen (AID 1103); settings: fluorescence 635 nm, higher = more signal; further: the record names both GSK3A and GSK3B
[7] = molecular target: Epidermal growth factor receptor (Homo sapiens) (UniProt P00533); assay: compounds binding epidermal growth factor receptor – biochemical, small-molecule microarray, 635 nm fluorescence, primary screen (AID 1104); settings: EGFR binding, higher = more signal;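 further: score merges 667 nm emission intensity with spot signal to noise over triplicate slides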
Epidermal growth factor receptor (Homo sapiens), sequence (P00533 whole entry, looked up): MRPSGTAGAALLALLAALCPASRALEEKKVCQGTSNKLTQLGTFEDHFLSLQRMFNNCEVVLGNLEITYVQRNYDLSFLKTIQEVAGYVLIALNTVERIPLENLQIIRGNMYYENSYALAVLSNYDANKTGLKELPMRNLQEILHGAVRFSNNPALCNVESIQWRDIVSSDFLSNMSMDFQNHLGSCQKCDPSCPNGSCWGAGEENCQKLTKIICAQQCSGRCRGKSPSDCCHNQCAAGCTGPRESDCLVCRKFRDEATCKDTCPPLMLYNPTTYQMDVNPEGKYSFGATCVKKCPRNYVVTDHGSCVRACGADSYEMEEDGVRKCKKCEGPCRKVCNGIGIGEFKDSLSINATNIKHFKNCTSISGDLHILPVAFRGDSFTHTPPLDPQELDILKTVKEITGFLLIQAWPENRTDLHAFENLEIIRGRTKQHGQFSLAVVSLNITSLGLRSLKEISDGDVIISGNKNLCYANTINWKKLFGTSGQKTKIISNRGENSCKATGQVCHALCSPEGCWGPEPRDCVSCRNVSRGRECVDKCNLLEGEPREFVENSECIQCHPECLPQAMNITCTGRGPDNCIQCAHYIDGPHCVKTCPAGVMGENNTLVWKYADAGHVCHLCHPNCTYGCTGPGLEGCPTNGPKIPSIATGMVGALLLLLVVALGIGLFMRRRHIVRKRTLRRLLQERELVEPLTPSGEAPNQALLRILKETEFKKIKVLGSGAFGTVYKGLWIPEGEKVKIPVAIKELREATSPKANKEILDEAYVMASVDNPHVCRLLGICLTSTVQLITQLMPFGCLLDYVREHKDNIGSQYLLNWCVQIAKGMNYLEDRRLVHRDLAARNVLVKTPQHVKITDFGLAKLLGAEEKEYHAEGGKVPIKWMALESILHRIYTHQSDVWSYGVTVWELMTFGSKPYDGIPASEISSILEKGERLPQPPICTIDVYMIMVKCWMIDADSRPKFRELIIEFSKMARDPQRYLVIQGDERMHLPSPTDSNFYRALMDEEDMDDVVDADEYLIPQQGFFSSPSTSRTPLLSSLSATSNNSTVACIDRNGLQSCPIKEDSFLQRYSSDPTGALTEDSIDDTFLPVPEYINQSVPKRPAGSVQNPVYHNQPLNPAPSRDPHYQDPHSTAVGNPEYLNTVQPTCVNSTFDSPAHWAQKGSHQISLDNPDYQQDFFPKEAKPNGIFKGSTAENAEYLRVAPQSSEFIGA

[8] = molecular target: Follistatin-related protein 3 (Homo sapiens) (UniProt O95633); assay: compounds binding follistatin-related protein 3 – biochemical, small-molecule microarray, 635 nm fluorescence, primary screen (AID 1105); settings: FSTL3 binding, higher = more signal;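 further: score merges emission near 667 nm and signal to noise per printed spot across three slides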
Follistatin-related protein 3 (Homo sapiens), sequence (O95633 whole entry, looked up): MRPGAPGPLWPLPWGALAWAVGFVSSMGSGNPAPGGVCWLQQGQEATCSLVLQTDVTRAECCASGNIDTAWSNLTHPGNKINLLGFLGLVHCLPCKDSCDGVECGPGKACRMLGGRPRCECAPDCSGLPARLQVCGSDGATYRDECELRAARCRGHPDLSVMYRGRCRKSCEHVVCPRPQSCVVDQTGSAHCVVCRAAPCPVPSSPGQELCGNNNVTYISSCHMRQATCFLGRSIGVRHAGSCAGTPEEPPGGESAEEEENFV

[9] = molecular target: Dickkopf-related protein 1 (Homo sapiens) (UniProt O94907); assay: small molecules binding DKK1 protein – biochemical, small-molecule microarray, 635 nm fluorescence scan, primary screen (AID 1106); settings: higher = more signal;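 further: score merges emission near 667 nm with signal to noise over three replicate slides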
Dickkopf-related protein 1 (Homo sapiens), sequence (O94907 whole entry, looked up): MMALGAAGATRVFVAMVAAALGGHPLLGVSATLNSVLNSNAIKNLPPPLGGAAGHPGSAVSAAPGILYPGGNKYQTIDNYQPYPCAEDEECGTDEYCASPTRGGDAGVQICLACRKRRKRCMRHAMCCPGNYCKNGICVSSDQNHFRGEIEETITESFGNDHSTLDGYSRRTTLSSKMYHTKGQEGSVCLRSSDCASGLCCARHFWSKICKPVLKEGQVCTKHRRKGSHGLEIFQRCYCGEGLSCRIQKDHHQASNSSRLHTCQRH

[10] = test system: Inhibin beta A chain (activin A); assay: small molecules binding activin A – biochemical, small-molecule microarray, 635 nm fluorescence scan, primary screen (AID 1107); settings: INHBA, higher = more signal;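 further: mouse activin A protein probed at 4.33 µg/mL on printed slides; score merges bound-protein fluorescence near 667 nm with spot signal-to-noise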
[11] = test system: Human papillomavirus type 1a protein E7 (residues 44-93); assay: small molecules binding HPV E7 44-93 – biochemical, small-molecule microarray, residues 44-93, 635 nm fluorescence, primary screen (AID 1108); settings: fluorescence 635 nm, higher = more signal;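 further: E7 fragment applied at 1 µg/mL in TBST for 1 h at 4 C; score combines spot fluorescence with its signal to noise ratio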
[12] = hepatitis C replication reporter changes, two-sided – Huh7 cells, luciferase reporter, HCV replication inhibitor project, primary screen (AID 1109); settings: Huh7 HCV replicon luciferase reporter, 48 h; higher = more signal;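 further: huh7 hepatoma cells harbouring a luciferase neomycin HCV replicon reporter; luciferase luminescence as measure of HCV replicon replication; test concentration not given here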
[13] = molecular target: Left-right determination factor 2 (Homo sapiens) (UniProt O00292); assay: small molecules binding LEFTY2 protein – biochemical, small-molecule microarray, 635 nm fluorescence scan, primary screen (AID 1110); settings: higher = more signal
Left-right determination factor 2 (Homo sapiens), sequence (O00292 whole entry, looked up): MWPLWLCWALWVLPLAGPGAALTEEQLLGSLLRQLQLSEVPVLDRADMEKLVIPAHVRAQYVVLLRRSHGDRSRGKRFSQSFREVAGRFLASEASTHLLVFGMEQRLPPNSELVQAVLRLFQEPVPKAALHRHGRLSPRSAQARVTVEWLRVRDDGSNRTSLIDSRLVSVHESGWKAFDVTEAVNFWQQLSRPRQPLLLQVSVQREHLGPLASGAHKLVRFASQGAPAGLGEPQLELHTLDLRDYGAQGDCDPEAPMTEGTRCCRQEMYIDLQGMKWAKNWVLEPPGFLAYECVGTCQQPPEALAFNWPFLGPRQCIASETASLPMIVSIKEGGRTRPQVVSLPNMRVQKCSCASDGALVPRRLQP

[14] = molecular target: Calmodulin-1 (Homo sapiens) (UniProt P0DP23); assay: small molecules binding calmodulin-1 with EGTA – biochemical, small-molecule microarray, Cy5-labelled CALM1, profiling panel (AID 1111); settings: Cy5-CALM1 binding fluorescence, higher = more signal;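 further: labelled calmodulin applied in Tris saline Tween buffer holding calcium plus EGTA and DTT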
[15] = molecular target: Calmodulin-1 (Homo sapiens) (UniProt P0DP23); assay: small molecules binding Ca-loaded calmodulin-1 – biochemical, small-molecule microarray, Cy5-labelled CALM1, plus calcium, artefact control for SMM control-protein annotation, profiling panel (AID 1112); settings: Cy5-CALM1 binding fluorescence, higher = more signal;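 further: score merges spot fluorescence with signal to noise from triplicate slides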
[16] = probe aWnt5a binding to arrayed compounds – biochemical, biotinylated probe, 635/667 nm fluorescence, primary screen (AID 1113); settings: small-molecule microarray, higher = more signal;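 further: score merges 667 nm fluorescence intensity with signal-to-noise per printed feature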
[17] = probe aShh binding to arrayed compounds – biochemical, biotinylated probe, 635/667 nm fluorescence, primary screen (AID 1114); settings: small-molecule microarray, higher = more signal;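 further: probe is biotin-labelled aShh protein from a stem cell growth factor screen; measures binding of labelled protein to compounds printed on the slide; score merges feature fluorescence at 667 nm with signal-to-noise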
[18] = probe aNog binding to arrayed compounds – biochemical, biotinylated probe, 635/667 nm fluorescence, primary screen (AID 1115); settings: small-molecule microarray, higher = more signal;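 further: probe is biotinylated aNog protein used at 0.15 µg/mL for 1 h at 4 C; z-score combines 667 nm fluorescence of each spot with its signal to noise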
[19] = molecular target: Torsin-1A-interacting protein 1 (Homo sapiens) (UniProt Q5JTV8); assay: compound microarray binding of lysate hLAP1 – cell lysate, small-molecule microarray, COS7 lysate, 635/667 nm fluorescence, primary screen (AID 1116); settings: 635 nm fluorescence, higher = more signal
Torsin-1A-interacting protein 1 (Homo sapiens), sequence (Q5JTV8 whole entry, looked up): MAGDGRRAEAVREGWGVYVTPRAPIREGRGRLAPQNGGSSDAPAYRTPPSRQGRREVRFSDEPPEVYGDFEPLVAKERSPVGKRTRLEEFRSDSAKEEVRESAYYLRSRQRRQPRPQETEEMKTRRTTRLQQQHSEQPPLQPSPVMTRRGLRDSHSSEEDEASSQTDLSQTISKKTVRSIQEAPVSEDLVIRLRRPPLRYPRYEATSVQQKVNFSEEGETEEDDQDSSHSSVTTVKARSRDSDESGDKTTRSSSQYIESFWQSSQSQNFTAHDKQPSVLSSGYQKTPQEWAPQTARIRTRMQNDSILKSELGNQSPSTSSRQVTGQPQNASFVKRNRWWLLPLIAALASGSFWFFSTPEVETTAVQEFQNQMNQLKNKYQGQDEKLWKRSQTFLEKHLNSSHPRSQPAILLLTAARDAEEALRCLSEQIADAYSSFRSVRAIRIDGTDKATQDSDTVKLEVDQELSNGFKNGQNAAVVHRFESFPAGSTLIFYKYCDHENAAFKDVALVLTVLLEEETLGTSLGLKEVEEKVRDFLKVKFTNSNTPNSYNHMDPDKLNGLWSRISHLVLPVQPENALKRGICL

[20] = molecular target: Alpha-bungarotoxin (Bungarus multicinctus) (UniProt P60615); assay: compounds binding labelled alpha-BTX control protein – biochemical, small-molecule microarray, Alexa647 label, 635/667 nm fluorescence, artefact control for SMM control protein annotation, profiling panel (AID 1117); settings: alpha-BTX-A647 binding fluorescence, higher = more signal
Alpha-bungarotoxin (Bungarus multicinctus), sequence (P60615 whole entry, looked up): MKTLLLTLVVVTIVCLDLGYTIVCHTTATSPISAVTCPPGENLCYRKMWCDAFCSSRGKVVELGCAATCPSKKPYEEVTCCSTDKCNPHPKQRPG

Structure (SMILES) | composite z-score [1] | composite z-score [2] | composite z-score [3] | z-score [4] | composite z-score [5] | composite z-score [6] | composite z-score [7] | composite z-score [8] | composite z-score [9] | composite z-score [10] | composite z-score [11] | z-score [12] | composite z-score [13] | composite z-score [14] | composite z-score [15] | composite z-score [16] | composite z-score [17] | composite z-score [18] | composite z-score [19] | composite z-score [20]
CCCCc1nc2c(c3c1C[C@H](C)OC3)CN(CCC(C)C)CC2 | 0.956 | -0.0466 | -0.47 | -0.0873 (inactive) | 0.627 | 1.25 | 0.488 | 1.26 | 0.562 | 0.0968 | 1.23 | -0.953 | 0.893 | -0.0635 | -0.747 | -0.0704 | -0.164 | 0.372 | 0.089 | 0.595
C#CCCCON=C1C[C@@H](O)[C@@H](O)[C@@H]2[C@@H]3C(=O)N(c4cccc(Oc5ccccc5)c4)C(=O)[C@@H]3CC[C@@H]12 | 0.632 | -0.178 | 0.0505 | -0.417 (inactive) | 0.985 | 0.548 | 0.213 | 0.802 | -0.0498 | -0.211 | 1.3 | -0.497 | 0.159 | 0.298 | -0.285 | -0.0808 | -0.0709 | -0.183 | 0.0847 | 0.724
C=C(/C(=C/C[C@H](OC(=O)c1ccncc1)c1ccc(OCCO)cc1)c1cnc2ccccc2c1)C(C)C | 0.933 | -0.196 | -0.163 | 0.215 (inactive) | 1.61 | 1.07 | 1.07 | 1.38 | 0.856 | 1.7 | 1.31 | -2.01 | 1.06 | 0.0481 | -0.708 | 0.0324 | 0.13 | -0.338 | 2.24 | 1.67
CN1C(=O)C2C=CC(C(O)c3ccc(I)cc3)N(NC(=O)OC(C)(C)C)C2C1=O (stereo not given) | 1.22 | 0.829 | 1.05 | 2.31 (inactive) | 0.599 | 1.24 | 0.04 | 0.925 | -0.168 | 0.599 | 1.41 | 0.0411 | 0.0192 | 0.526 | 0.202 | -0.0165 | 0.151 | 1.26 | 1.4 | 1.01
CN(C)c1ccc(C(O)C2C=CC3C(=O)N(c4ccccc4)C(=O)C3N2Nc2ccccc2F)cc1 (stereo not given) | 1.58 | 0.407 | 0.792 | -0.947 (inactive) | -0.235 | 1.23 | -0.675 | 0.206 | -0.606 | 0.941 | 1.31 | -0.369 | -0.633 | 0.104 | -0.472 | -0.0685 | 0.275 | 0.471 | 0.838 | 0.738
CC1CC/C=C\[C@H]2OC34C=CCN(Cn5nnc6ccccc65)C(=O)[C@H]3N(CCO)C(=O)[C@@H]4C2C(=O)O1 (stereo not given in full) | 2 | -0.559 | 0.514 | -1.58 (inactive) | -1.16 | 0.476 | -1.01 | 0.0695 | -0.52 | 1.19 | -0.487 | -0.505 | -0.28 | -0.614 | 0.383 | -0.147 | -0.291 | -0.256 | 2 | -0.118
Cc1ccc(F)cc1S(=O)(=O)N[C@@H]1CCN(Cc2ccc(CC(C)C)cc2)C1 | -0.242 | -0.389 | -0.24 | 1.1 (inactive) | -0.253 | -1.12 | -0.397 | -0.301 | -0.0911 | 0.346 | 0.135 | -3.88 | -0.185 | -0.793 | -0.328 | -0.23 | -0.138 | -0.272 | 0.464 | 0.0331
CCCC[C@@H]1C[C@H]1[C@@H](NS(=O)(=O)c1cccc2cccnc12)c1ccc(-c2ccccc2)cc1 | -0.383 | 0.583 | 1.09 | 1.19 (inactive) | 0.0068 | -0.356 | -1.26 | -0.417 | -0.475 | 0.76 | 0.97 | -0.122 | -0.732 | 0.691 | 1.23 | 0.138 | -0.01 | 1.31 | 0.0258 | 0.231
CCOC(=O)[C@H](Cc1ccccc1)NC(=O)CCC1CC(OC(=O)NCCc2ccc(F)cc2)CC2(CCCC(COC(=O)NCC(c3ccccc3)c3ccccc3)O2)O1 (stereo not given in full) | 0.892 | -0.273 | -0.368 | 0.378 (inactive) | 0.617 | 0.729 | 0.374 | 0.979 | 0.898 | -0.235 | 1.33 | 0.0395 | 0.414 | 0.53 | -0.658 | -0.124 | -0.0146 | -0.0496 | 2.49 | 0.0051
CC(=O)OC[C@H]1O[C@H](CCON=C[C@@H](C)[C@H](OCc2ccccc2)C(C)C)C=C[C@@H]1OC(C)=O | 0.343 | -0.36 | -0.743 | 0.244 (inactive) | 0.2 | 0.608 | 0.365 | 0.274 | 0.564 | -0.0819 | 0.837 | -0.461 | 0.646 | -0.501 | -0.911 | 0.0181 | -0.214 | -0.215 | 0.619 | 0.13
CO[C@@H]1COC(=O)CC=C[C@@H](C)[C@@H]2C=C[C@H](O)[C@@H](COC(=O)[C@H](C)NC(=O)CC=C[C@H]1C)O2 | 1.46 | -0.308 | -1.09 | -1.09 (inactive) | 0.441 | 0.674 | 1.04 | 1.03 | 1.28 | 0.578 | -1.68 | -2.12 | 0.433 | -1.52 | -1.99 | -0.103 | -0.0035 | -0.466 | -0.0424 | 0.304
